# Results: PubChem BioAssay (EPA / NIEHS)
# Several values for one entry are separate records, joined by “and”; a condition that tells them apart may be missing. Equal entries are not always repeated. A structure can be active in one record and inactive in another. Activity calls are given as the source filed them. How the source made its calls: active means hit-call score of the fitted dose curve at least 0.9, where 1 is the maximum; inactive means score below 0.9.
# Test: CCTE_Shafer_MEA_dev_per_network_spike_spike_percent: CCTE's Neural Network Formation Assay for Percent of Spikes in a Network Spike, Shafer Lab (AID 2284054)
# Experimental: CCTE_Shafer_MEA_dev assay is conducted using Axion Biosystems 48 well microelectrode array (MEA) plates and Maestro recording system. Each well of the MEA plate contains a grid of 16 microelectrodes embedded in the culture surface. Electrically active cells, such as neurons, can be cultured over the electrodes, and electrical activity in these cells can be recorded extracellularly. The spontaneous firing of neurons is captured from each electrode on a microsecond timescale providing both temporally and spatially precise data. […] The CCTE_Shafer_MEA_dev assay uses primary cultures of rat cortical neurons. Recordings are made on days post-plating 5, 7, 9 and 12. As these cultures mature over time, neural networks develop functional activity and form cohesive networks in which electrical activity can be highly coordinated. CCTE_Shafer_MEA_dev_per_network_spike_spike_percent is 1 of 19 assay components of the CCTE_Shafer_MEA_dev assay. It measures the percent of spikes (action potential firings) in a network spike (temporally-clustered group of spikes across multiple electrodes) as the number of spikes that occur within a 0.05 s time window at the peak of a network spike divided by the total number of spikes during a recording in a microelectrode array (MEA) using Axion Biosystems Maestro 768 channel amplifier with the AxIS adaptive spike detector. To collapse across multiple recordings made on days post-plating 5, 7, 9 and 12, the trapezoidal area-under-the-curve of the component is calculated.Data from the assay component CCTE_Shafer_MEA_dev_per_network_spike_spike_percent was analyzed into 1 assay endpoint. This assay endpoint, CCTE_Shafer_MEA_dev_per_network_spike_spike_percent, was analyzed in the negative analysis fitting direction relative to DMSO as the negative control and baseline of activity. Using a type of functional reporter, gain or loss-of-signal activity can be used to understand electrical activity.
# On the day prior to culture, each well was coated thoroughly with 150 uL of 0.05% polyethyleneimine (PEI, Sigma Cat P3143) in 50 mM HEPES (Sigma Cat H7523) at a pH of 8. The plate was incubated at 37C for one hour. PEI was rinsed out with 500 uL of sterile water three times. Plates were stored at 4C until the day of culture. This culture was plated at a seeding density of 1.5 x 10^5 cells/well on a 48-well MEA plate, prepared as described above. Cells were administered via a 25 uL media/laminin ([…]; Sigma Cat L2020-1MG) drop directly onto the microelectrode array, as adding the cells with the laminin results in better attachment than pre-coating with laminin. After 2 hours, an additional 475 uL of cortical media was added and the cells returned to the incubator. Exposure starts at day 0 of plating and is continued over twelve days of network development until the experiment is terminated. Cells are fed with fresh medium on DIV 5 and 9, following the recordings on those days. The entire volume of media in the well is exchanged and any vehicle or compound treatment is renewed. Complete details are found in OP-NHEERL/ISTD/SBB/TJS/2015-03-r0 (available on request, email shafer.tim@epa.gov). Measurement of the electrical activity is non-invasive, and recordings can be made from the same plate over multiple different days of the culture. In cortical neurons, this allows for the measurement of extracellular action potentials over the period during which networks form in the MEA plate.
SMILES,outcome,AC50
ClC1=C(Cl)[C@]2(Cl)[C@@H]3[C@H]4C[C@H]([C@@H]5O[C@H]45)[C@@H]3[C@@]1(Cl)C2(Cl)Cl,inactive,
NS(=O)(=O)C(F)(F)C(F)(F)C(F)(F)C(F)(F)C(F)(F)C(F)(F)C(F)(F)C(F)(F)F,inactive,4.59 µM (active)
ClC(Cl)=C(c1ccc(Cl)cc1)c1ccc(Cl)cc1,,3.83 µM (active)
O=C(O)C(F)(F)C(F)(F)C(F)(F)C(F)(F)C(F)(F)F,inactive,
Clc1ccc(C(c2ccccc2Cl)C(Cl)(Cl)Cl)cc1 (stereo not drawn),,0.708 µM (active)
CO/C=C(/C(=O)OC)c1ccccc1COc1cccc(C(F)(F)F)n1,,245 nM (active) and 751 nM (active)
O=C(O)C(F)(F)C(F)(F)C(F)(F)C(F)(F)C(F)(F)C(F)(F)C(F)(F)C(F)(F)F,inactive,
ClC1=C(Cl)[C@]2(Cl)[C@@H]3[C@@H]4C[C@@H]([C@H]5O[C@@H]45)[C@@H]3[C@@]1(Cl)C2(Cl)Cl,,15 µM (active)
COc1ccc(O)c(C(C)(C)C)c1,inactive,
CCC(C)(c1ccc(O)cc1)c1ccc(O)cc1,inactive,
C=CC(N)=O,inactive,
O=S(=O)(O)C(F)(F)C(F)(F)C(F)(F)C(F)(F)C(F)(F)C(F)(F)F,inactive,
Oc1ccc(C(c2ccc(O)cc2)(C(F)(F)F)C(F)(F)F)cc1,inactive,
CCOP(=S)(OCC)SCSC(C)(C)C,,23.1 µM (active) and 28.7 µM (active)
ClC1=C(Cl)[C@]2(Cl)[C@@H]3[C@@H](Cl)[C@H]4O[C@H]4[C@@H]3C1(Cl)C2(Cl)Cl,,26.1 µM (active)
O=S(=O)(O)C(F)(F)C(F)(F)C(F)(F)C(F)(F)F,inactive,
c1cc2ccc3cccc4ccc(c1)c2c34,inactive,
